Screening data as filed in PubChem.
Compounds with a hit are over-represented: about 21% of the library has one in this group of screens.
Pf growth 48h: P. falciparum growth inhibition at 48 hours (one generation). Potency, µM (top dose mostly 28.7 µM), most hits filed as inhibitors. AID 504832. P. falciparum luciferase growth in erythrocytes, 48 h. 5.9% of 310,000 active
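Parasite viability was followed by luminescence of a genomically integrated firefly luciferase. Cultures held 0.1% parasitemia at 2% hematocrit (final), incubated under 5% CO2 at 37 C.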
SARS PLP yeast: SARS-CoV PLP inhibition in yeast | S. cerevisiae expressing SARS-CoV PLpro, growth rescue | Potency, µM (doses to about 32.9 µM), actives largely listed as activators | 0.19% of 330,000 active | AID 485353; calls by dose curve; further: nearly all actives have a fitted effect of over 55% in size
NS1 function inh: influenza NS1 inhibition | Potency, µM (series often up to 46.1 µM) | 0.4% of 270,000 active; calls by dose curve; further: actives are rising curves; nearly all actives have a fitted effect of over 50% in size
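S. cerevisiae expressing influenza A NS1, grown in glucose, washed, then diluted 1:100 into pH 6.0 -URA galactose medium with 23 nl compound. Growth recovery read as OD600; NS1-free strain serves as control.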
Pf growth 96h: P. falciparum growth inhibition at 96 hour, primary screen for plastid delayed-death inhibitors; P. falciparum luciferase reporter growth, 96 h; AID 504834; 6.9% of 320,000 active; Potency, µM (doses to about 28.7 µM), actives largely listed as inhibitors
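Luminescence readout: decreased luciferase signal marks inhibited growth of reporter-expressing P. falciparum in infected red cells (2% hematocrit, 0.05% parasitemia final), exposed to compound two generations (96 h, 37 C, 5% CO2).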
Cycloheximide cs: affects cycloheximide protein synthesis inhibition readout, counter-screen; cell reporter, cycloheximide protein synthesis inhibition counterscreen; max response, %; 12% of 300,000 active; AID 2314; in the data active means max response mostly above about 13%, no sharp cut-off; inactive means mostly below about 14%; further: read at 38.3 µM for the half of the compounds with a filed dose
Shiga toxin inh: Shiga toxin inhibition; Vero cells, Shiga toxin protein synthesis inhibition reporter; inhibition, % at 38.7 µM; 9.2% of 290,000 active; in the data active means inhibition mostly above about 28%, no sharp cut-off; inactive means mostly below about 43%
Large screens that a line does not name were inactive. Unless noted, the call rests on the fitted dose curve; in most records, active means well fitted inhibition curve with a large enough effect; inconclusive means small, poorly fitted or top-dose-only effect, or another doubt; inactive means no such curve, though single readings can be large or run the other way.

COc1ccccc1N(C)S(=O)(=O)c1ccc(C(=O)NNC(=O)c2ccccc2O)cc1	Pf growth 48h inconclusive, Pf growth 96h inconclusive (no result: NS1 function inh, Cycloheximide cs, Shiga toxin inh)
CCOC(=O)C1CCCN(C2=NC(=O)/C(=C/c3ccc(OC)cc3OC)S2)C1 (stereo not given)	Pf growth 48h 6.57µM
Cc1cc2ccccn2c1C(C[N+](=O)[O-])c1ccc(N(C)C)cc1 (stereo not given)	Pf growth 48h inconclusive, NS1 function inh inconclusive, Pf growth 96h inconclusive
C=C1CC(C)OC(c2ccccc2OCC(O)CN2CCCCC2)C1 (stereo not given)	Pf growth 48h 14.7µM
O=C(O)c1ccccc1C(=O)c1ccc2c(c1)CCC2	none
COc1ccc(-c2nc3c(c(SCC(=O)N4CCOCC4)n2)Cc2c(CO)cnc(C)c2O3)cc1	Pf growth 48h inconclusive
COc1ccc([N+](=O)[O-])cc1NS(=O)(=O)Cc1ccccc1	none
O=C(CSc1ccc(F)cc1)N1CCC(c2nc3ccccc3s2)CC1	Pf growth 48h inconclusive
O=C(Nc1ccc(Oc2ccccc2)cc1)c1cnc2n(c1=O)CCS2	Pf growth 96h 13.1µM (no result: Pf growth 48h)
Cc1ccc(N(CC(=O)NC2CCCCC2)S(=O)(=O)c2c(C)noc2C)cc1	none
C=C1[C@@H]2C[C@]3(C(CC2=O)[C@]24C5C[C@H]3[C@H]2N(CC)C[C@]5(C)CC[C@@H]4O)[C@@H]1O (stereo not given in full)	none (no result: Pf growth 48h, SARS PLP yeast, NS1 function inh, Pf growth 96h)
Cc1cc(NCCCCO)n2c(nc3ccccc32)c1C#N	Pf growth 48h 10µM
O=C(CNC(=O)c1cccs1)NC1=NCCS1	Cycloheximide cs 41.9, Shiga toxin inh 21.1
Cc1cccc(-c2nc(CS(=O)CC(=O)NCCc3ccccc3)c(C)o2)c1 (stereo not given)	Pf growth 96h 5.2µM
Cc1nn(-c2ccc(C(=O)OC(C)C)cc2)c(C)c1[N+](=O)[O-]	Cycloheximide cs 32, Shiga toxin inh 62 (no result: NS1 function inh)
COc1cccc(NC(=S)N2CCN(S(=O)(=O)c3ccccc3)CC2)c1	Pf growth 48h inconclusive, Pf growth 96h inconclusive
Cc1nc2ccccc2cc1C(=O)N/N=C/c1cccs1	none
O=C(Nc1ccccc1N1CCCCC1)c1ccc(-c2ccc(Cl)cc2)o1	Pf growth 48h inconclusive, Pf growth 96h inconclusive
Cc1cc2[nH]c3c(=O)n(Cc4ccccc4F)ncc3c2s1	none (no result: Pf growth 48h, SARS PLP yeast, NS1 function inh, Pf growth 96h)
N#Cc1ccsc1NC(=O)COC(=O)c1cc(Br)ccc1O	Pf growth 48h inconclusive, Cycloheximide cs 45, Shiga toxin inh 84
CCCCC(Sc1nc(N)c(NC(=O)c2ccc(OC)cc2)c(=O)[nH]1)C(=O)O (stereo not given)	none (no result: NS1 function inh)
Cc1c(C=O)c2ccccc2n1CCOc1ccccc1F	Pf growth 48h inconclusive, SARS PLP yeast inconclusive, Pf growth 96h 8.28µM
Cc1ccc(C)c(N(CC(=O)NC(C)(C)C)C(=O)CCC(=O)Nc2nccs2)c1	none
Cc1ccc(C2C3C(=O)N(c4ccc(C)cc4)C(=O)C3N3CCCN23)cc1 (stereo not given)	Pf growth 48h inconclusive, Pf growth 96h inconclusive
O=C(Cc1ccc([N+](=O)[O-])cc1)Nc1cc(C(F)(F)F)cc(C(F)(F)F)c1	Pf growth 96h 15µM
[O-][n+]1c2ccccc2cc2ccccc21	Pf growth 48h 2.6µM, Pf growth 96h 7.4µM (no result: NS1 function inh, Cycloheximide cs, Shiga toxin inh)
O=C(CSc1ncnc2c1oc1ccccc12)NCC1CCCO1 (stereo not given)	none (no result: Pf growth 48h, SARS PLP yeast, Pf growth 96h, Cycloheximide cs, Shiga toxin inh)
CCN=C(NCC)SC1CC(=O)N(c2cccc(OCC)c2)C1=O (stereo not given)	none
COc1ccc(N2CC(C(=O)N3CCN(Cc4ccc5c(c4)OCO5)CC3)CC2=O)cc1 (stereo not given)	none
CCN(CC)CCn1c(=N)n(CCOc2ccccc2)c2ccccc21	Pf growth 96h 8.3µM (no result: Pf growth 48h)
COc1ccc(-c2cc(C#N)nc(NN)n2)cc1	Pf growth 48h inconclusive, NS1 function inh inconclusive, Pf growth 96h 2.9µM
CCC1(O)CC2CN(CCc3c([nH]c4ccccc34)[C@@](C(=O)OC)(c3cc4c(cc3OC)N(C)C3[C@]45CCN4CC=C[C@@](CC)([C@@H](OC(C)=O)[C@]3(O)C(=O)OC)[C@H]45)C2)C1 (stereo not given in full)	none (no result: Pf growth 48h, SARS PLP yeast, Pf growth 96h, Cycloheximide cs, Shiga toxin inh)
O=C(COC(=O)c1ccc2c(c1)OCO2)NC1CCCCC1	none (no result: Pf growth 48h, NS1 function inh, Pf growth 96h, Cycloheximide cs, Shiga toxin inh)
CCCCC(=O)Nc1ncc(Br)s1	Cycloheximide cs 11
CC(C)(C)C1=NN(C(=O)c2ccccc2)C(O)(C(C)(C)C)C1 (stereo not given)	Pf growth 96h inconclusive, Cycloheximide cs 13.0, Shiga toxin inh 34.3
O=[N+]([O-])c1cccc(S(=O)(=O)N/N=C\c2ccc3c(c2)OCO3)c1	Cycloheximide cs 43, Shiga toxin inh 75
COc1ccc(C2=NN(C(=O)c3cccs3)C(c3ccc(OC)cc3)C2)cc1 (stereo not given)	Pf growth 48h inconclusive, Pf growth 96h inconclusive, Cycloheximide cs 13
Cc1cc(NC(=O)c2cc(C)on2)no1	Cycloheximide cs 8.4 (no result: Pf growth 96h)
CC(OC(=O)/C=C/c1cccc(Cl)c1)C(=O)NC1CCCCC1C (stereo not given)	none (no result: NS1 function inh, Cycloheximide cs, Shiga toxin inh)
Cc1ccc(C)c(SCC(=O)Nc2cc(S(=O)(=O)N3CCOCC3)ccc2C)c1	Pf growth 48h inconclusive, Pf growth 96h inconclusive (no result: NS1 function inh, Cycloheximide cs, Shiga toxin inh)
COc1ccc(CC(=O)NCc2ccccc2)cc1	Pf growth 96h inconclusive
Cc1c(Cl)cccc1NC(=O)COC(=O)Cn1cnc2c1c(=O)n(C)c(=O)n2C	none (no result: NS1 function inh, Cycloheximide cs, Shiga toxin inh)
O=C(NCc1cccs1)c1noc2c1CCCCC2	Pf growth 96h inconclusive, Cycloheximide cs 23, Shiga toxin inh 54
COc1cc(NC(=O)n2ncc3cc(Cl)ccc32)cc(OC)c1	Pf growth 96h inconclusive, Cycloheximide cs 43, Shiga toxin inh 60
CC1(c2ccccc2)NC(=O)N(CC(=O)NCC2CCCO2)C1=O (stereo not given)	none (no result: NS1 function inh, Cycloheximide cs, Shiga toxin inh)
CNCCCOc1cccc(OC(C)C)c1	Cycloheximide cs 19.0, Shiga toxin inh 140.9 (no result: Pf growth 96h)
CCOc1ccc(NC(=O)CCc2nnc3ccc(N4CCC(C)CC4)nn23)cc1	Pf growth 48h 9.3µM, Pf growth 96h inconclusive
COc1ccc(C)cc1S(=O)(=O)N1CCN(C/C=C/c2ccccc2)CC1	Pf growth 48h inconclusive, Pf growth 96h inconclusive (no result: NS1 function inh, Cycloheximide cs, Shiga toxin inh)
COc1ccc(-c2cc3ccc(OCC(=O)NCC4CCC(C(=O)O)CC4)cc3oc2=O)cc1 (stereo not given)	SARS PLP yeast inconclusive, Cycloheximide cs 27, Shiga toxin inh 29
CCOc1ccc(C(=O)Nc2cccc(C(=O)O)c2C)cc1Cl	Cycloheximide cs 31, Shiga toxin inh 66
Cc1ccn(-c2n[nH]c(C)c2[N+](=O)[O-])n1	none
CCCC(=O)Oc1ccc(C2NC(=O)c3ccccc3O2)cc1OC (stereo not given)	none (no result: Shiga toxin inh)
Cc1ccc(S(=O)(=O)N2CCOCC2)cc1NC(=O)c1cc([N+](=O)[O-])ccc1N1CCOCC1	none (no result: NS1 function inh, Cycloheximide cs, Shiga toxin inh)
CCCCN(CC)CCCNC(=O)c1cc2c(-c3ccc(OC)c(OC)c3)nn(C)c2s1	Pf growth 48h 2.6µM, Pf growth 96h inconclusive
COc1ccc(C2(C)NC(=O)N(CC(=O)c3cc(C)n(C4CC4)c3C)C2=O)cc1 (stereo not given)	Pf growth 48h inconclusive, Pf growth 96h 3.7µM (no result: NS1 function inh, Cycloheximide cs, Shiga toxin inh)
Cc1cn(C2CC3OCC(NC(=O)C4CCCN4C(=O)OC(C)(C)C)C3O2)c(=O)[nH]c1=O (stereo not given)	none (no result: Pf growth 48h, SARS PLP yeast, NS1 function inh, Pf growth 96h)
CCc1ccc(CCC(=O)Nc2nccs2)o1	Cycloheximide cs 33.8, Shiga toxin inh 59.6 (no result: Pf growth 96h)
O=C(Cn1c(=O)n(Cc2ccco2)c(=O)c2ccccc21)Nc1cccc(Cl)c1	Pf growth 48h inconclusive, Pf growth 96h inconclusive, Cycloheximide cs 22.9, Shiga toxin inh 30.5
COc1ccc(-c2oc3ccccc3c(=O)c2OCC(=O)O)cc1	Pf growth 96h inconclusive
O=C(O)c1cnc(-c2ccccc2)nc1Sc1ccc(Cl)cc1	none
COc1ccc(NC2=Nc3cccc4cccc2c34)cc1OC	Pf growth 48h inconclusive, Pf growth 96h inconclusive
COc1ccc(C2(c3ccc(OC)cc3)NC(=O)N(CC(=O)Nc3cc(C)ccc3OC)C2=O)cc1	Pf growth 48h inconclusive, Pf growth 96h inconclusive, Cycloheximide cs 33, Shiga toxin inh 116
N=C(N)[C@H](N=Nc1ccccc1)C(N)=O	none (no result: Pf growth 48h, SARS PLP yeast, Pf growth 96h, Cycloheximide cs, Shiga toxin inh)
Cc1nn(-c2ccccc2)c(C)c1NC(=O)COC(=O)Cc1ccccc1F	none (no result: NS1 function inh, Cycloheximide cs, Shiga toxin inh)
Cc1nc(NCc2ccco2)c(C#N)c2c1COC(C)(C)C2	Pf growth 96h inconclusive
